The values that follow come from PMC5700166.

The target in the assay is T1, GST-Nv-NF-kB (Ser allele) (Nematostella vectensis, UniProt A7UNT2 2-411).
T1 sequence: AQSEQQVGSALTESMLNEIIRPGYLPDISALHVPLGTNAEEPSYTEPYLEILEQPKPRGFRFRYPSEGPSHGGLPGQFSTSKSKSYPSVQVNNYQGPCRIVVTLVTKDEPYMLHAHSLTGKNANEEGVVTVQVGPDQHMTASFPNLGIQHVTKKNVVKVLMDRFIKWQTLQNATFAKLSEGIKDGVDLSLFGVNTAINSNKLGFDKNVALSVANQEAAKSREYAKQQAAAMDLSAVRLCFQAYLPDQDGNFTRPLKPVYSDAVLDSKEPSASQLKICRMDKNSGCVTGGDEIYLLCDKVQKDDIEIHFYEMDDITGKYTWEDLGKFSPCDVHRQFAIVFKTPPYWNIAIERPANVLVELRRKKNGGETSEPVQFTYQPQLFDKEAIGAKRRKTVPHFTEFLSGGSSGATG
The assay is described as follows: protein-binding microarray (PBM); PBM: ~300 nM protein, 6 mM HEPES pH 7.8, 80 mM KCl, 0.5 mM EDTA, 0.5 mM EGTA, 6% glycerol, 35 ng/ul poly-dIdC, 1% milk, 1 h, room temperature; Ap Aiptasia and Nv Nematostella (sea anemones) / Co Capsaspora / Aq Amphimedon (sponge) / Dm Drosophila / Hu human; RHD is the Rel homology domain; high values mean tight binding. The note with it: dsDNA, one strand shown.
In turn, “CCGATTAACATCAGGGGAACGCATGATGTTAATCGGGTCTTGATTCGCTTGACGCTGCTG” yielded a binding signal of 6.49 z-score.

“CCGATTAACATCAGGGGGCTATATGATGTTAATCGGGTCTTGATTCGCTTGACGCTGCTG” came in with a binding signal of 2.2 z-score. The sequence “CCGATTAACATCAAATTTCCCAGTGATGTTAATCGGGTCTTGATTCGCTTGACGCTGCTG” yielded a binding signal of 3.63 z-score.

“CCGATTAACATCAAAAAATCCCATGATGTTAATCGGGTCTTGATTCGCTTGACGCTGCTG”: the binding signal is 4.17 z-score. “CCGATTAACATCAAAAATCCCAATGATGTTAATCGGGTCTTGATTCGCTTGACGCTGCTG” had a binding signal of 2.4 z-score.

As to “CCGATTAACATCAAAAAAACCCCTGATGTTAATCGGGTCTTGATTCGCTTGACGCTGCTG”, the binding signal came to 9.69 z-score. Sequence “CCGATTAACATCAGGGAATTTACTGATGTTAATCGGGTCTTGATTCGCTTGACGCTGCTG” gave a binding signal of 6.33 z-score. Sequence “CCGATTAACATCAAGGGGGTACTTGATGTTAATCGGGTCTTGATTCGCTTGACGCTGCTG” yielded a binding signal of 4.77 z-score. “CCGATTAACATCAGGGGAGGGAATGATGTTAATCGGGTCTTGATTCGCTTGACGCTGCTG” yielded a binding signal of 5.03 z-score.

“CCGATTAACATCAGGGGATACACTGATGTTAATCGGGTCTTGATTCGCTTGACGCTGCTG” had a binding signal of 5.34 z-score.

Regarding “CCGATTAACATCAAGGGGGGGTGTGATGTTAATCGGGTCTTGATTCGCTTGACGCTGCTG”, the binding signal was 3.53 z-score. Regarding “CCGATTAACATCAGGTTTCCCCATGATGTTAATCGGGTCTTGATTCGCTTGACGCTGCTG”, the binding signal was 8.78 z-score. “CCGATTAACATCAAAAATACCCCTGATGTTAATCGGGTCTTGATTCGCTTGACGCTGCTG” gave a binding signal of 7.96 z-score.

“CCGATTAACATCAGGGGGGACGATGATGTTAATCGGGTCTTGATTCGCTTGACGCTGCTG” showed a binding signal of 4.5 z-score. In turn, “CCGATTAACATCAGGGGAACCACTGATGTTAATCGGGTCTTGATTCGCTTGACGCTGCTG” registered a binding signal of 7.26 z-score. Then “CCGATTAACATCAAAAAACCCCTTGATGTTAATCGGGTCTTGATTCGCTTGACGCTGCTG”, with 7.86 z-score; and “CCGATTAACATCAGGGTATTTTATGATGTTAATCGGGTCTTGATTCGCTTGACGCTGCTG”, with 7.61 z-score. Sequence “CCGATTAACATCAAGAACTTCCCTGATGTTAATCGGGTCTTGATTCGCTTGACGCTGCTG” had a binding signal of 3.72 z-score.

For the sequence “CCGATTAACATCACGGGGAATTCTGATGTTAATCGGGTCTTGATTCGCTTGACGCTGCTG”, the binding signal amounted to 10.3 z-score. For “CCGATTAACATCAGGGGATTTAATGATGTTAATCGGGTCTTGATTCGCTTGACGCTGCTG”, the binding signal was found to be 9.99 z-score.

“CCGATTAACATCAGGGGAATTAATGATGTTAATCGGGTCTTGATTCGCTTGACGCTGCTG” registered a binding signal of 10.2 z-score.

As to “CCGATTAACATCAAATGTCCCCCTGATGTTAATCGGGTCTTGATTCGCTTGACGCTGCTG”, the binding signal was 5.66 z-score. In turn, “CCGATTAACATCAGGAATTCCCCTGATGTTAATCGGGTCTTGATTCGCTTGACGCTGCTG” displayed a binding signal of 11.7 z-score. Turning to “CCGATTAACATCAAAAACTCCCCTGATGTTAATCGGGTCTTGATTCGCTTGACGCTGCTG”, the binding signal was 9.57 z-score.

In turn, “CCGATTAACATCACACATCCCCCTGATGTTAATCGGGTCTTGATTCGCTTGACGCTGCTG” yielded a binding signal of 5.41 z-score.

Sequence “CCGATTAACATCAAGACTTCCCCTGATGTTAATCGGGTCTTGATTCGCTTGACGCTGCTG” registered a binding signal of 7.93 z-score.

In turn, “CCGATTAACATCAGGGGGGTGAATGATGTTAATCGGGTCTTGATTCGCTTGACGCTGCTG” had a binding signal of 4.43 z-score. In the case of “CCGATTAACATCAGGGGGGTAAATGATGTTAATCGGGTCTTGATTCGCTTGACGCTGCTG”, the binding signal was 4.83 z-score. With “CCGATTAACATCATAAATTCCCATGATGTTAATCGGGTCTTGATTCGCTTGACGCTGCTG”, the binding signal amounted to 5.22 z-score. Turning to “CCGATTAACATCAAATCCCCCCGTGATGTTAATCGGGTCTTGATTCGCTTGACGCTGCTG”, the binding signal is 6.8 z-score.

Turning to “CCGATTAACATCAAATTCCCATGTGATGTTAATCGGGTCTTGATTCGCTTGACGCTGCTG”, the binding signal came to 4.15 z-score. “CCGATTAACATCAGGGGGCGGGATGATGTTAATCGGGTCTTGATTCGCTTGACGCTGCTG”: the binding signal worked out at 3.53 z-score. For “CCGATTAACATCAGGAAATTCCCTGATGTTAATCGGGTCTTGATTCGCTTGACGCTGCTG”, the binding signal came to 8.03 z-score. For “CCGATTAACATCAGGGGGTGGTATGATGTTAATCGGGTCTTGATTCGCTTGACGCTGCTG”, the binding signal worked out at 3.98 z-score.

With “CCGATTAACATCAAAAATTACCCTGATGTTAATCGGGTCTTGATTCGCTTGACGCTGCTG”, the binding signal came to 7.03 z-score. In the case of “CCGATTAACATCACGGGGGATTCTGATGTTAATCGGGTCTTGATTCGCTTGACGCTGCTG”, the binding signal is 8.48 z-score. For “CCGATTAACATCAAAGGACCCCCTGATGTTAATCGGGTCTTGATTCGCTTGACGCTGCTG”, the binding signal stood at 3.92 z-score.
